The values below come from the supplement of paper PMC10941209.

The structures appear in SMILES notation.

This assay has as its system Toxoplasma gondii RH 2F1 tachyzoites (intracellular in HFF). The experiment in a line: parasite survival relative to DMSO control; higher = less antiparasitic activity, active = 20 or less. As to conditions: 1 µM; 72 h. The method in brief: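 Intracellular Toxoplasma gondii RH-2F1 tachyzoites, which express β-galactosidase, were grown in HFF cells (5 × 10^3 cells/well, 96-well plates) infected with 5 × 10^3 parasites in D2 medium for 3 h, then treated with compound at 1 μM for 72 h at 37°C in 5% CO2. Cells were lysed for 15 min, then CPRG was added and absorbance read at 570 nm after 30 min. Survival is the signal as a percentage of DMSO-treated infected controls, from 2 or more biological replicates.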
On to `O=C(O)c1cc(-c2ccc(Br)cc2)nc2ccc(Cl)cc12`, for which the parasite survival was 72.8% (inactive). Turning to `COc1ccc(OCc2ccc(COc3c(Cl)cccc3Cl)cc2)c(Cl)c1`, the parasite survival was 72% (inactive). For `CC(C)(C)c1cc(CCC(=O)N2CCC2)cc(C(C)(C)C)c1O` the value was 52.9% (inactive). The value for `N=C(N)NCCCCC(=O)Nc1cc(C(F)(F)F)cc(NC(=O)c2cc(C(=O)Nc3cc(C(F)(F)F)cc(NC(=O)CCCCNC(=N)N)c3O[C@@H]3CCNC3)ncn2)c1O[C@@H]1CCNC1` was 58.7% (inactive). `O=c1cc(OCc2ccccc2)ccn1Cc1ccccc1`: the parasite survival is 37% (inactive). For `CN(C)CCCNC(=O)c1ccc(-c2cc(O)c3ncccc3c2)cc1` the value was 81.2% (inactive); for `CCc1cc(CCCOc2c(C)cc(-c3noc(C(F)(F)F)n3)cc2C)on1`, 55.4% (inactive); for `CC(C)(C)c1ccc(OCCn2nc(C(=O)O)c3ccccc3c2=O)cc1`, 45.3% (inactive). For `CCn1cc(C(=O)O)c(=O)c2cc(F)c(N3CCNC(C)C3)c(F)c21` (stereo not given) the value was 76% (inactive); for `C=C(C)n1c(=O)n(Cc2ccccc2C)c2ccccc21`, 44.5% (inactive); for `CO[C@@]1(NC(=O)Cc2cccs2)C(=O)N2C(C(=O)O)=C(COC(N)=O)CS[C@@H]21`, 61.6% (inactive). The value for `Cn1c2ccccc2c(=O)c2c(O)cccc21` was 49.5% (inactive); that for `c1cnc(NCc2ccc(CNc3ncccn3)cc2)nc1` was 71.1% (inactive); that for `Cc1[nH]c2ccccc2c1CC(=O)N[C@@H](Cc1ccccc1)C(=O)N(C)c1ccccc1` was 83.1% (inactive). As for `COc1ccc(SC(=O)N[C@H](CCC(=O)O)C(=O)O)cc1`, the parasite survival was 56.2% (inactive).
